Bioassay records (PubChem BioAssay)
Compounds with a hit are over-represented: about 9.4% of the library has one in this group of screens.
HTT ATP protect: qHTS Multiplex Assay to Identify Dual Action Probes in a Cell Model of Huntington: Cytoprotection (ATP). PC12 HTT-Q103 induced, cytoprotection, ATP luminescence, 40 h. Potency, µM (top dose mostly 56.4 µM), inactives show cytoprotection (ATP increase), actives largely listed as activators. actives 0.14% (n = 230,000); also: potency is read from the fitted curve at half-maximal effect; % of control where 0% means no effect; nearly all actives have a fitted effect of over 45% in size
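Rat PC12, Q103 Htt exon1-GFP fusion, ecdysone promoter; tebufenozide inducer 100 nM final; compound titration; qHTS, 1500 cells/well; ATPlite luminescent read.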
ALDH1A1 block: qHTS Assay for Inhibitors of Aldehyde Dehydrogenase 1 (ALDH1A1); Purified ALDH1A1, NADH fluorescence, propionaldehyde substrate; Aldehyde dehydrogenase 1A1 (Homo sapiens), P00352; actives 7.3% (n = 220,000); Potency, µM (series often up to 75.3 µM), for inactives: at the highest dose activity, negative = inhibition, most hits filed as inhibitors; AID 1030, 2008; active = well fitted inhibition curve with a large enough effect, not every such curve was filed as active; inconclusive = small, poorly fitted or top-dose-only effect, or another doubt; inactive = no such curve, though single readings can be large or run the other way;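 also: potency is read from the fitted curve at half-maximal effect; plate controls were no enzyme wells and a reference inhibitor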
Target sequence (P00352 whole entry, looked up): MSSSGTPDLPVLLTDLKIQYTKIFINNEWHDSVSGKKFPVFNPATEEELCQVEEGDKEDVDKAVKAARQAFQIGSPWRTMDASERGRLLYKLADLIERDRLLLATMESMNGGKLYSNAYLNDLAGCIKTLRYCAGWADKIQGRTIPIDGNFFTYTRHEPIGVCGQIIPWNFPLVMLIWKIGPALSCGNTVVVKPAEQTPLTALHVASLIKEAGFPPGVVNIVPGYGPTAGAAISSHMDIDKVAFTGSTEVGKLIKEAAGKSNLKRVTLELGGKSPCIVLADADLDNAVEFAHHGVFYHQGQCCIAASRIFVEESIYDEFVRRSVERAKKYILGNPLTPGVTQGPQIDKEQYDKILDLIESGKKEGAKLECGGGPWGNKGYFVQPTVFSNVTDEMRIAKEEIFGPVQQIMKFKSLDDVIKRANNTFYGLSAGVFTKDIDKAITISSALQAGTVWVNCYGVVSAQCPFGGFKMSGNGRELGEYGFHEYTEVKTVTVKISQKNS
HPGD inh: qHTS Assay for Inhibitors of HPGD (15-Hydroxyprostaglandin Dehydrogenase) | 15-hydroxyprostaglandin dehydrogenase [NAD(+)] (Homo sapiens), P15428 | purified HPGD, NADH fluorescence kinetic, PGE2 substrate | Potency, µM, for the others: at the highest dose activity change, negative = inhibition, actives largely listed as inhibitors | actives 4.3% (n = 150,000); active = well fitted inhibition curve with a large enough effect, not every such curve was filed as active; inconclusive = small, poorly fitted or top-dose-only effect, or another doubt; inactive = no such curve, though single readings can be large or run the other way; also: potency is read from the fitted curve at half-maximal effect; % is scaled to controls: 0 for no effect and ±100 for the full control effect
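NADH formation kinetics: reaction with 30 uM PGE2 and 1 mM NAD+ (final), 20 nM enzyme, Tris-HCl pH 8 with Tween 20, after 15 min compound preincubation at room temperature. Fluorescence change, last versus first of five reads.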
HTT aggregate: qHTS Multiplex Assay to Identify Dual Action Probes in a Cell Model of Huntington: Aggregate Formation (GFP); PC12 HttQ103-GFP aggregates, Acumen cytometry, 40 h; Potency, µM (doses to about 46.1 µM), inactives show at the highest dose activity change, negative = inhibition, actives largely listed as inhibitors; actives 1.1% (n = 220,000); AID 1688, 2009; also: potency is read from the fitted curve at half-maximal effect; % is scaled to controls: 0 for no effect and ±100 for the full control effect; nearly all actives have a fitted effect of over 60% in size
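PC12/HTTQ103-GFP, ecdysone-inducible; teb 100 nM; cpd qHTS titration; GFP aggregates read on laser cytometer, Ex 488/Em 500-530 nm.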
IMPase Li inh: qHTS Assay for Identifying the Cell-Membrane Permeable IMPase Inhibitors: Potentiation with Lithium. CHO-M1 cells, IP1 TR-FRET (IP-One), carbachol + lithium. Potency, µM (doses to about 59.4 µM), inactives show at the highest dose activity, negative = IMPase inhibition, hits mostly inhibitors. actives 0.35% (n = 210,000);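 also: IP1 builds up when IMPase is blocked and the TR-FRET signal falls; potency is read from the fitted curve at half-maximal effect; plate controls were basal vehicle for no effect and high inhibitor control for full effect; nearly all actives have a fitted effect of over 50% in size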
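CHO cells stably expressing M1 receptor (2000/well) were cultured 16–30 h, then exposed to compounds with a small lithium addition for 30 min at 37C. IP1 was measured by TR-FRET competition; AC50 from Hill fits.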
IMPase inh: qHTS Assay for Identifying the Cell-Membrane Permeable IMPase Inhibitors | Inositol monophosphatase 1 (Rattus norvegicus), P97697 | CHO-M1 cells, IP1 accumulation, HTRF TR-FRET ratio | inhibition (IP1 accumulation), % at 46.1 µM | 120,000 tested, under 10 active | AID 901, 2007; active = well fitted curve in the direction sought with a large enough effect in the signal ratio, not every such curve was filed as active; inconclusive = small, poorly fitted or top-dose-only effect, or a change in a side signal; inactive = no such curve, though single readings can be large or run the other way; the % refers to the signal ratio;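 also: cells stimulated with carbachol in lithium chloride buffer; plate controls were DMSO basal wells for no effect and reference inhibitor wells for full effect; higher means more IMPase inhibition seen as more IP1 and lower FRET ratio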
Target sequence (P97697 whole entry, looked up): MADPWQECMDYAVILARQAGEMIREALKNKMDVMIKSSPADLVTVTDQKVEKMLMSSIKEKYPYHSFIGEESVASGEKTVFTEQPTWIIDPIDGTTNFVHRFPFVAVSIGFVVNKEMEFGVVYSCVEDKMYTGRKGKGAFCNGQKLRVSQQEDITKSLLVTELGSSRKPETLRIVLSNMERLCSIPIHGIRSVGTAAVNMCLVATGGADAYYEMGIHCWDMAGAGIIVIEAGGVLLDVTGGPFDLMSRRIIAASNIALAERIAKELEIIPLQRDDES
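In this qHTS, compounds (final up to 46 uM) act on CHO-M1 cells that are then activated through the M1 receptor with carbachol, in pH 7.4 buffer containing 50 mM LiCl, for 30 min. IP1 accumulation is quantified by the IP-One immunoassay.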
* hit, by the source's call; ? = inconclusive; · = no result given; [ ] = remark or other dose. Unless noted, calls follow the shape of the dose curve; as a rule, active = well fitted curve in the direction sought with a large enough effect; inconclusive = small, poorly fitted or top-dose-only effect, or another doubt; inactive = no such curve, though single readings can be large; an effect the other way counts as inactive or inconclusive.

SMILES	HTT ATP protect	ALDH1A1 block	HPGD inh	HTT aggregate	IMPase Li inh	IMPase inh
O=[N+]([O-])c1cc(-c2nnc(N3CCOCC3)c3ccccc23)ccc1N1CCOCC1	·	10µM*	·	-2%	13%	·
O=c1c(Cl)c(N2CCNCC2)cnn1C12CC3CC(CC(C3)C1)C2	-49%	4%	·	30%	9%	·
O=C1C=C(O)c2ccccc2C1=O	-65%	16µM*	?	·	25%	·
COc1ccc(/C=N/NC(N)=S)cc1OC(=O)c1ccccc1	-5%	-8%	25µM*	28%	21%[38.3 µM]	5
Cc1ccc(NC(=O)C(NC2CCCc3ccccc32)c2ccccc2)cc1Cl (centres undefined)	12%[10 µM]	14µM*	-14%	3%	11%	·
Cc1cc(OCC(=O)Nc2ccncc2)ccc1[N+](=O)[O-]	·	10µM*	·	9%	13%	·
CN1CCN(C(=O)c2ccc(S(=O)(=O)c3ccc(Br)cc3)cc2)CC1	-5%	-1%	·	8%	·	5
O=C(CN1CCCCC1)Nc1ccc(S(=O)(=O)N2CCCCCC2)cc1	-18%	1%	-1%	14%[9.22 µM]	14%[38.3 µM]	6
COC(=O)/C(=C\c1ccc(O)cc1)c1nc2ccccc2[nH]1	18%	12µM*	·	9%	10%	·
Cc1ccc2c(=O)c3ccccc3n(CCCN)c2c1C	-188%	-8%	?	·	35%	·
O=S(=O)(NCCOCC(F)(F)F)c1ccc2oc3ccccc3c2c1	-26%	8.9µM*	?	?	3%[38.3 µM]	8
N#CC(C#N)=Cc1ccc(NC(=O)c2ccc(Br)cc2)cc1	-5%[10 µM]	·	·	-22%[9.22 µM]	·	·
O=C1C(=O)c2c(C(=O)c3ccccc3)coc2-c2ccccc21	-83%[10 µM]	?	22µM*	?	52%[38.3 µM]	13
COc1ccc(CN2CCN(C(=O)c3ccco3)CC2)cc1OC	-4%	20µM*	·	20%	18%	·
COc1cc(NC(=S)Nc2ncccc2C)cc(OC)c1OC	14%	18µM*	·	10%[9.22 µM]	4%	·
Clc1cccc(CN2CCN(c3nc4nonc4nc3NC3CC3)CC2)c1	-29%[10 µM]	-15%	·	-8%[9.22 µM]	18%	·
Cc1nc(NC(=O)COC(=O)c2ccc(S(=O)(=O)N3CCc4ccccc4C3)cc2)c(Cl)cc1Cl	-17%	?	·	6%[9.22 µM]	10µM*	·
Clc1ccccc1C(Nc1ncccn1)Nc1ncccn1	-9%[10 µM]	8%[13.5 µM]	-6%	·	1%	·
CCc1ccc2c(c1)C1(NN=C(c3ccc(C)cc3)S1)C(=O)N2 (centres undefined)	15%[10 µM]	?	?	22µM*	15%	-1
C/C(=N\NC(=O)c1cccc(N/N=C(\C)c2cc(O)ccc2O)c1)c1cc(O)ccc1O	4%[10 µM]	7.9µM*	·	?	13%	·
CSc1cc(/C=N/O)c(SC)s1	21%[10 µM]	?	11µM*	13µM*	-5%	-7
Cc1ccccc1Oc1cc(-n2ncc(Cl)c(Cl)c2=O)ncn1	-97%[10 µM]	1.6µM*	-17%	?	-20%	·
CCCOc1ccc(C(=O)NNC(=S)NC(=O)c2ccco2)cc1	?	·	·	1%[9.22 µM]	·	·
CS(=O)(=O)N1CCC[C@@]2(CCN(Cc3nccs3)C2)C1	-43%	3%	-5%	·	0%	·
Cc1oc(-c2cc(F)ccc2F)nc1CN1CCN(C)C(=O)[C@@H]1C	10%[10 µM]	9%	·	4%[9.22 µM]	7%	·
SMILES	HTT ATP protect	ALDH1A1 block	HPGD inh	HTT aggregate	IMPase Li inh	IMPase inh
CCCCc1nc2c(c3c1C[C@H](C)OC3)CN(C(=O)Cc1cccs1)CC2	-15%[10 µM]	3%[13.5 µM]	-7%	·	5%	·
Cc1sc(NC(=O)Nc2ccccc2)c(C(N)=O)c1C	-1%[10 µM]	13µM*	·	-5%[9.22 µM]	9%	·
Cc1ccc(CCNS(=O)(=O)c2ccc(C)cc2)cc1	-7%	?	-6%	-8%	-8%[38.3 µM]	-5
CCCNS(=O)(=O)c1ccc(OCC(=O)NCCC2=CCCCC2)cc1	-6%	11µM*	1%	4%	17%[38.3 µM]	3
CCCCC/C=C\C[C@H](O)/C=C\c1cccc(C[C@H](O)CCCCO)n1	9%[1.9 µM]	·	·	·	·	17
CN(C)c1ccc(-c2ccc3ncnc(N(C)C)c3c2)cc1	-75%	?	·	·	5%	·
Nc1c(C(=O)Nc2ccc(S(=O)(=O)N3CCCC3)cc2)sc2nc3cc4c(cc3cc12)CCC4	-21%[10 µM]	12%	-8%	14µM*	-9%	4
CC(C)c1onc(C(=O)NC(C)c2ccccc2)c1[N+](=O)[O-] (centres undefined)	-41%	?	·	4.5µM*	1%	·
CCOC(=O)c1ccccc1NC(=O)CN(c1cc(C(F)(F)F)ccc1Cl)S(C)(=O)=O	·	·	·	·	·	2
COC(=O)c1ccc2nc(Nc3nc4c(F)cc(F)cc4s3)sc2c1	·	?	?	6.3µM*	-4%	·
O=C(Cn1cnc2ccccc2c1=O)Nc1cccc(-c2nnc3n2CCCCC3)c1	-12%	-5%	-12%	-32%	51%[38.3 µM]	1
CC(=O)c1cccc(NC(=S)Nc2ccn(Cc3cccc4ccccc34)n2)c1	·	0.79µM*	·	-7%	2%	·
O=C(O)CCSc1ccc2ccccc2n1	-14%	0%	-22%	9%	14µM*	?
O=C(NC1CCCCCC1)C(=S)N1CCCC1	-29%	-6%	·	-5%	0%	·
CC1=C[C@@H](O)CC(C)(C)[C@@H]1/C=C/C(C)=C/C=C/C(C)=C/C=C/C=C(C)/C=C/C=C(C)/C=C/C1=C(C)C[C@H](O)CC1(C)C	-29%	·	·	21%	·	·
Cc1cc(S(=O)(=O)Nc2cc3c(cc2N2CCOCC2)n(C)c(=O)n3C)ccc1F	·	·	·	·	·	-6
O=C(Nc1ccc2oc(=O)ccc2c1)c1ccc(-c2cccc([N+](=O)[O-])c2)o1	-76%[10 µM]	7.9µM*	·	-40%[9.22 µM]	·	·
CC(=O)c1sc2nc(CSc3nnnn3-c3ccccc3)[nH]c(=O)c2c1C	·	25µM*	·	-33%	-6%	·
COC(=O)CNC(=O)[C@@]1(C)C=C[C@@H](Cc2ccccc2)N1C(=O)OC	?	?	-14%	·	5%	·
COc1ccccc1C(=O)Oc1ccccc1C(=O)Nc1ccccc1	-84%	9%	·	-27%	-1%	·
